Test results reported in PubChem BioAssay AID1159580 (chemical genetic matrix, 2015).
“And” between values parts separate entries of the source, which are not always exact repeats. Equal values may be shown once. Screen size: about 5,500 compounds; about 2,000 (36%) were called active. Roughly 18% stayed inconclusive and do not appear here. Rule as the data show it: active = normalized growth mostly below about 0.91 (no sharp cut-off); inconclusive = no clear call, values can overlap the other calls; inactive = mostly above about 0.92. This is one part of the list.

Assay: chemical genetic growth profiling, strain panel (AID 1159580);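 also: tested at 20 µM; growth read once vehicle control cultures reached saturation at 30 °C; 1 = growth at the plate median or of vehicle wells; lower values mean less growth of the strain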
Conditions: S. cerevisiae deletion strains, growth OD

Measured: normalized growth

O=c1[nH]cnc2nc[nH]c12
inactive: locus YAL021C, strain ccr4, hits give low values 1.04 | locus YAL026C, strain drs2, hits give low values 1.02 | locus YAL030W, strain snc1, hits give low values 1.03 | locus YBL061C, strain skt5, hits give low values 1.02 | locus YBR009C, strain hhf1, hits give low values 1.01 | locus YBR021W, strain FUR4, hits give low values 0.972 | locus YBR023C, strain chs3, hits give low values 1.01 | locus YBR171W, strain sec66, hits give low values 1.04 | locus YBR229C, strain ROT2, hits give low values 0.992 | locus YBR231C, strain swc5, hits give low values 1.02 | locus YBR279W, strain paf1, hits give low values 1.01 | locus YCL011C, strain gbp2, hits give low values 1.03 | locus YCL016C, strain dcc1, hits give low values 1.01 | locus YCL029C, strain bik1, hits give low values 0.977 | locus YCL061C, strain MRC1, hits give low values 1.01 | locus YCL069W, strain vba3, hits give low values 1.01 | locus YCR088W, strain abp1, hits give low values 1.02 | locus YDL005C, strain med2, hits give low values 1.02 | locus YDL035C, strain GPR1, hits give low values 1.01 | locus YDL040C, strain nat1, hits give low values 1 | locus YDL074C, strain BRE1, hits give low values 0.986 | locus YDL101C, strain DUN1, hits give low values 0.999 | locus YDL134C, strain PPH21, hits give low values 1 | locus YDL185W, strain tfp1, hits give low values 0.979 | locus YDL192W, strain arf1, hits give low values 0.994 | locus YDR001C, strain nth1, hits give low values 1.01 | locus YDR069C, strain doa4, hits give low values 1.04 | locus YDR101C, strain arx1, hits give low values 0.973 | locus YDR137W, strain rgp1, hits give low values 1.07 | locus YDR150W, strain NUM1, hits give low values 1 | locus YDR159W, strain sac3, hits give low values 1.03 | locus YDR162C, strain NBP2, hits give low values 1.04 | locus YDR195W, strain ref2 1.01 | locus YDR297W, strain sur2, hits give low values 1.04 | locus YDR318W, strain mcm21, hits give low values 0.984 | locus YDR334W, strain swr1, hits give low values 1.03 | locus YDR335W, strain msn5, hits give low values 1.02 | locus YDR388W, hits give low values 0.983 | locus YDR392W, strain spt3, hits give low values 1.01 | locus YDR502C, strain sam2, hits give low values 1 | locus YEL003W, strain gim4, hits give low values 1.01 | locus YEL037C, strain rad23, hits give low values 1.01 | locus YEL061C, strain CIN8 (second series), hits give low values 1.02 | locus YEL061C, strain CIN8, hits give low values 1 | locus YER015W, strain faa2, hits give low values 1.01 | locus YER016W, strain bim1, hits give low values 1.02 | locus YER110C, hits give low values 0.969 | locus YER111C, strain swi4, hits give low values 1.02 | locus YER155C, strain BEM2 (second series), hits give low values 1.02 | locus YER155C, strain BEM2, hits give low values 0.992 | locus YER167W, strain BCK2, hits give low values 0.982 | locus YFR010W, strain ubp6, hits give low values 1.03 | locus YGL078C, strain dbp3, hits give low values 0.986 | locus YGL086W, strain mad1, hits give low values 0.955 | locus YGL167C, strain pmr1, hits give low values 1.02 | locus YGL173C, strain kem1, hits give low values 1.03 | locus YGL227W, strain vid30, hits give low values 1.01 | locus YGL240W, strain doc1, hits give low values 1.01 | locus YGL248W, strain PDE1, hits give low values 1.01 | locus YGL253W, strain hxk2, hits give low values 1.02 | locus YGR135W, strain pre9, hits give low values 1.01 | locus YGR252W, strain gcn5, hits give low values 1.09 | locus YHR013C, strain ard1, hits give low values 1.05 | locus YHR027C, strain rpn1, hits give low values 1.01 | locus YHR030C, strain SLT2, hits give low values 0.989 and 1.05 | locus YHR079C, strain IRE1 (second series), hits give low values 0.975 | locus YHR079C, strain IRE1, hits give low values 1.02 | locus YHR094C, strain hxt1, hits give low values 0.974 | locus YHR129C, strain ARP1, hits give low values 0.996 | locus YHR142W, strain chs7, hits give low values 1.02 | locus YHR200W, strain rpn10, hits give low values 0.998 | locus YIL066C, strain RNR3, hits give low values 0.998 | locus YIL073C, strain SPO22, hits give low values 0.963 | locus YIL125W, strain kgd1, hits give low values 0.972 | locus YIR030C, strain dcg1, hits give low values 0.989 | locus YJL092W, strain hpr5, hits give low values 1.02 | locus YJL095W, strain BCK1 (second series), hits give low values 1.01 | locus YJL095W, strain BCK1, hits give low values 1.02 and 1.01 | locus YJL115W, strain asf1, hits give low values 1.02 | locus YJL129C, strain trk1, hits give low values 1.03 | locus YJL134W, strain LCB3, hits give low values 0.994 | locus YJL154C, strain vps35, hits give low values 1.02 | locus YJL164C, strain tpk1, hits give low values 1.01 | locus YJL166W, strain qcr8, hits give low values 1.01 | locus YJL168C, strain set2, hits give low values 0.977 | locus YJL187C, strain SWE1 (second series), hits give low values 1.01 | locus YJL187C, strain SWE1, hits give low values 1.02 | locus YJR043C, strain POL32, hits give low values 1.03
